Measurements reported in ChEMBL document CHEMBL1857833, “Screening and optimization of specific chemical series against human African Trypanosomiasis (HAT)”.
“And” between values parts separate entries of the source, which are not always exact repeats. Equal values may be shown once. Out of some 4,400 compounds screened, about 390 (8.9%) showed an effect of 50% or more. Shown is part of a subset that was picked to be rich in strong results.

Tested on: Trypanosoma brucei
Assay: DNDI: Inhibition of Human African Trypanosomiasis, SBRI 427, in vitro at 2 ug.mL-1
Format: functional

Compound | % inhibition
CC1CC(C)CN(/C(=N\O)c2ccc(Oc3ccc(Cl)cc3)nc2)C1 (stereo unspecified) | 0%
COc1ccc(-c2nc(CNCc3cccc(OC)c3)co2)cc1 | -15%
CCOc1ccc(Oc2cc(/C(=N/O)NC3CCCC3)ccn2)cc1 | 53%
Cc1ccc(/C(=N/O)N2CCCCCC2)c(Oc2cccc(C(C)C)c2)n1 | 14%
COC(=O)C1CCN(/C(=N\O)c2ccc(Oc3ccc(C)cc3C)nc2)CC1 | 11%
CSc1ccc(Oc2cc(/C(=N/O)NCc3c(F)cccc3F)ccn2)cc1 | 19%
COc1cccc(CN/C(=N\O)c2cccnc2Oc2ccc(Cl)cc2)c1 | 98%
CC(C)(C)CNCc1coc(-c2ccc(Cl)cc2Cl)n1 | 14%
Cc1ccc(/C(=N/O)n2ccnc2)c(OCc2ccccn2)n1 | 16%
COc1ccc(CNCc2coc(-c3ccc(C(C)(C)C)cc3)n2)c(OC)c1 | 69%
COc1ccc(-c2nc(CNCC3CCCCC3)co2)cc1 | 10%
O/N=C(\NCc1ccncc1)c1ccc(Oc2cccc(F)c2)nc1 | 50%
COc1cccc(-c2nc(CN(C)Cc3cc(OC)c(OC)c(OC)c3)co2)c1 | -4%
Cc1cc(C)cc(CN/C(=N\O)c2ccc(Oc3ccc4oc5ccccc5c4c3)nc2)c1 | 32%
COc1cc(C)ccc1Oc1nc(C)ccc1/C(=N/O)NCC1CCCO1 (stereo unspecified) | 15%
c1coc(-c2nc(CN3CCCc4ccccc43)co2)c1 | 18%
O/N=C(\NCc1ccccn1)c1cccnc1Oc1ccc(Cl)cc1 | 10%
O/N=C(/c1ccc(Oc2cccc(F)c2)nc1)N1CCCCC1 | 5%
Cc1ccc(Oc2cc(/C(=N/O)NCc3ccccc3C)ccn2)c(C)c1 | 42%
O/N=C(\NCc1c(F)cccc1F)c1cccnc1Oc1ccccc1 | 98%
CCC(NCc1coc(-c2ccccc2Br)n1)c1ccccc1 (stereo unspecified) | -20% and -22%
CCCN(CCC)Cc1coc(-c2ccccc2Cl)n1 | 16%

Compound | % inhibition
CSc1ccccc1Oc1ncccc1/C(=N/O)N1CCN(c2ccc(F)cc2)CC1 | 19%
COc1cc(-c2nc(CNCc3cccnc3)co2)cc(OC)c1OC | 25%
Cc1cc(C)cc(Oc2ccc(/C(=N/O)N3CCN(C4CCCC4)CC3)cn2)c1 | 0%
CN(CC#N)Cc1coc(-c2cccs2)n1 | -11%
CC1CC(C)CN(/C(=N\O)c2ccnc(Oc3cccc(F)c3)c2)C1 (stereo unspecified) | -1%
Cc1ccc(CN/C(=N\O)c2cccnc2Oc2cc(Cl)ccc2Cl)o1 | 100%
Oc1ccc(-c2nc(CNC3CCCCCCCCCCC3)co2)cc1 | 60%
O/N=C(\NC1CCCC1)c1ccc(Oc2c(F)c(F)cc(F)c2F)nc1 | 99%
COCC(C)N/C(=N\O)c1ccc(C)nc1OCc1ccccc1C (stereo unspecified) | 8%
Cc1cccc(-c2nc(CNCC(F)(F)F)co2)c1 | -2%
COc1ccc(CCN(C)Cc2coc(-c3ccc(O)cc3)n2)cc1OC | -29%
CC(C)c1cccc(Oc2cc(/C(=N/O)N3CCN(C)CC3)ccn2)c1 | 4%
Clc1ccccc1-c1nc(CN2CCN(C/C=C/c3ccccc3)CC2)co1 | -22%
CCOc1ccccc1CN/C(=N\O)c1ccc(C)nc1Oc1cc(Cl)ccc1Cl | 26%
FC(F)(F)c1cccc(CNCc2coc(-c3ccc(Cl)cc3Cl)n2)c1 | -2%
CCC(CC)N/C(=N\O)c1ccc(C)nc1Oc1ccc(SC)cc1 | 99%
CCOc1cccc(-c2nc(CN(CCC#N)C3CCCCC3)co2)c1 | 18%
COc1ccc(N(C)Cc2coc(-c3ccc(C(F)(F)F)cc3)n2)cc1 | 2%
O/N=C(\NCc1cccs1)c1cccnc1OCc1ccccc1 | 10%
c1csc(-c2nc(CNCC3CCCO3)co2)c1 (stereo unspecified) | 2%
O/N=C(\NCc1cc(F)ccc1F)c1ccc(Oc2ccc(Cl)cc2)nc1 | -8%
CC1CC(C)CN(/C(=N\O)c2ccnc(Oc3cccc(C(C)C)c3)c2)C1 (stereo unspecified) | 58%

Compound | % inhibition
CC1CCCN1/C(=N\O)c1cccnc1Oc1ccc(F)cc1 (stereo unspecified) | 2%
CC1CCN(/C(=N\O)c2ccc(Oc3ccc(Cl)cc3)nc2)CC1 | 26%
COc1ccc(NCc2coc(-c3cccc(OC)c3)n2)cc1 | 8%
Cc1ccc(/C(=N/O)NCC2CCCCC2)c(Oc2c(F)c(F)cc(F)c2F)n1 | 12%
Cc1cc(C)cc(Oc2ccc(/C(=N/O)NCC3CCCCC3)cn2)c1 | 21%
O/N=C(\NC1CCCC1)c1cccnc1OCc1ccccc1 | 53%
COc1ccc(-c2nc(CNCCCN3CCCCC3C)co2)cc1 (stereo unspecified) | 97%
CCN(/C(=N\O)c1ccnc(Oc2ccc(F)c(Cl)c2)c1)C(C)C | 14%
COc1ccccc1CNCc1coc(-c2ccc(Br)cc2)n1 | 3%
Cc1ccc(/C(=N/O)N2CCC3CCCCC3C2)c(Oc2cccc(F)c2)n1 (stereo unspecified) | 16%
O/N=C(\NCC1CCCO1)c1cccnc1Oc1ccc(-n2cncn2)cc1 (stereo unspecified) | 24%
COCC(C)N/C(=N\O)c1cccnc1Oc1ccc(OC)cc1 (stereo unspecified) | -10%
COc1ccccc1Oc1ncccc1/C(=N/O)NCc1ccco1 | 27%
Cc1ccc(Oc2nc(C)ccc2/C(=N/O)NCc2c(F)cccc2F)cc1 | 13%
CSc1ccc(Oc2ccc(/C(=N/O)NC3CCC(C)CC3)cn2)cc1 (stereo unspecified) | 81%
Cc1ccc(/C(=N/O)N(C)Cc2cccnc2)c(Oc2cccnc2)n1 | 10%
CCc1ccc(Oc2ncccc2/C(N)=N/O)cc1 | 1%
CC1CCCN1/C(=N\O)c1ccc(Oc2ccc3ccccc3c2)nc1 (stereo unspecified) | 99%
Cc1cccc(Oc2ccc(/C(=N/O)NC3CCC(C)CC3)cn2)c1 (stereo unspecified) | 59%
COc1ccc(CNCc2coc(-c3ccc(F)cc3)n2)cc1 | -33%
Cn1nc(C(C)(C)C)cc1NCc1coc(-c2ccc(C(F)(F)F)cc2)n1 | -8%
CC1CC(N/C(=N\O)c2ccc(Oc3c(F)c(F)cc(F)c3F)nc2)CC(C)(C)C1 (stereo unspecified) | 22%
